From PubChem
Most compounds without a hit are left out; they make up all but 0.95% or so of the library.
BJeLR viability = MLPCN primary cell-based screen for lethality selective to Ras in HRASV12 cells; 0.17% of 300,000 active; BJeLR (HRASV12) viability, CellTiter-Glo ATP luminescence, 48 h; inhibition, % (concentration not given with the values); in the data active = inhibition above about 50%
PrPC surface inh = inhibitors of human cell surface prion protein PrPC, primary screen, cell-based, TR-FRET. TR-FRET read-out. inhibition, % at 13.8 µM. 0.43% of 370,000 active. AID 720596, 2013; in the data active = inhibition above about 24%; also: 0% = median of the test wells and 100% = reference compound wells
RN4220 kill = growth inhibition of S. aureus RN4220, primary screen, OD600; 16 h; inhibition, % (no concentration beside the values); 0.33% of 330,000 active; in the data active = inhibition above about 85%;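 also: plate controls were untreated cells for no effect and reference antibiotic for full effect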
ugtP null kill = growth inhibition of ugtP-null S. aureus, primary screen, RN4220 ugtP deletion, OD600; 16 h; growth inhibition, % (test concentration not listed); 0.54% of 330,000 active; in the data active = growth inhibition above about 68%;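 also: plate controls were untreated wells for no effect and antibiotic for full effect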
An asterisk follows results filed as active; . = no result shown; + = active, no number.

SMILES	BJeLR viability	PrPC surface inh	RN4220 kill	ugtP null kill
CCCCC[C@H]1CCCCC[C@@H](O)C[C@@H](O)[C@@H](O)/C=C/C(=O)O1	.	-5	.	.
COc1ccc(C(c2c(O)ccc3ccccc23)N2CCOCC2)c(OC)c1 (configuration not stated)	-2	61*	.	.
O=C(Cc1cccc2ccccc12)NN=C/C=C/c1cccc([N+](=O)[O-])c1	.	.	-7	-16
COc1ccc(N(C)S(=O)(=O)c2cccc(C(=O)NC3CCCC3)c2)cc1	-3	14	.	.
O=C(NN=Cc1cccc(F)c1)c1c(O)c2ccccc2[nH]c1=O	.	.	99*	100*
CNC(=O)C(NC(=O)CNC(=O)c1ccc(Cl)cc1)C(C)(C)C (configuration not stated)	-4	11	2	0
CC(=O)c1ccc(C)cc1OC(=O)c1cccc(F)c1	-8	3	8	8
CCC1CCCCN1S(=O)(=O)c1ccc(C(=O)Nc2nnc(C3CC3)o2)cc1 (configuration not stated)	9	-1	62	50
C(=NN(c1ccccc1)c1ccccc1)c1ccc2c(c1)OCO2	.	.	-2	95*
COc1cccc2c1C(=O)c1c(O)c3c(c(O)c1C2=O)C[C@@](O)(C(=O)CO)C[C@@H]3O[C@H]1C[C@H](N)[C@H](O)[C@H](C)O1	75*	-28	.	.
CCCCCC[N+](C)(C)CC/C=C1/c2ccccc2Sc2ccc(Cl)cc21	-3	-5	100*	99*
Cc1ccc(S(=O)(=O)N2CCOCC2)cc1NC(=O)CSc1nc2ccccc2c(=O)n1Cc1ccccc1	-3	-8	2	4
Cc1cc(/C=C2\Sc3ccccc3N2C)cc(C)[n+]1CC1CCCO1 (configuration not stated)	.	-10	100*	101*
CCCCn1cnc2c(c(-c3ccccc3)c(-c3ccccc3)n2Cc2ccco2)c1=N	62*	-11	1	0
CCN1C(=Cc2ccc3ccccc3[n+]2CC)Sc2cc(C)ccc21	.	.	101*	100*
COC1C(OC(=O)c2ccc(C)[nH]2)C(O)C(Oc2ccc3c(O)c(NC(=O)c4ccc(O)c(CC=C(C)C)c4)c(=O)oc3c2Cl)OC1(C)C (configuration not stated)	.	2	94*	100*
COc1ccc(OC)c(Nc2c3ccccc3nc3ccccc23)c1	24	2	.	.
O=C(Nc1nnc(-c2cccs2)o1)c1cccc(Oc2ccccc2)c1	.	5	99*	100*
O=C1NC(=S)SC1=Cc1ccc(Cl)cc1	.	-8	95*	99*
O=C(CSc1nnc(-c2ccc3c(c2)OCO3)o1)Nc1ncc(C(F)(F)F)cc1Cl	-3	14	75	97*
CC(=O)c1cccc(N=c2scc(-c3ccc(S(=O)(=O)N4CCOCC4)cc3)n2CCO)c1	7	24*	5	-4
O=c1[nH]sc2cc(F)ccc12	0	-3	98*	87*
COc1cccc(-c2nnc(NC(=O)c3ccccc3Br)o2)c1	-2	4	9	11
COC(=O)C1=C(C)N(CC2CCCO2)C(=O)/C1=C\c1ccc(O)cc1 (configuration not stated)	-10	0	1	6
Cc1ccc(-c2nn(-c3ccccc3)cc2CO)cc1	7	-4	-2	-6
SMILES	BJeLR viability	PrPC surface inh	RN4220 kill	ugtP null kill
CC(=CC(=O)OCCCCCCCCC(=O)O)CC1OCC(CC2OC2C(C)C(C)O)C(O)C1O (configuration not stated)	.	.	100*	100*
Cc1sc(NC(=O)c2ccco2)c(C(c2ccccc2)N2CCC(C)CC2)c1C (configuration not stated)	8	7	85	+
O=C(Nc1cccc(NC(=O)c2ccccc2)n1)c1ccccc1	1	-2	96*	31
CCC(=O)N1CCN(c2ccc(Cl)cc2NC(=O)c2ccc([N+](=O)[O-])o2)CC1	0	-3	10	20
CC1CCCCN1S(=O)(=O)c1ccc(C(=O)Nc2nnc(-c3ccncc3)o2)cc1 (configuration not stated)	16	1	28	8
CN(C)c1nc(-c2ccccc2)c2cnn(Cc3ccccc3)c2n1	-6	-9	-7	89*
CO[C@@H]1[C@@H](OC(N)=O)[C@@H](O)[C@H](Oc2ccc3c(O)c(NC(=O)c4ccc(O)c(CC=C(C)C)c4)c(=O)oc3c2C)OC1(C)C	.	7	.	.
CCOC(=O)c1c(C)oc2c1c(C(c1cccnc1)N1CCCCC1)c(O)c1ccccc12 (configuration not stated)	-7	2	-3	-5
O=C(NN=Cc1ccccc1C(F)(F)F)c1ccc(O)cc1	.	.	9	5
COc1ccc(C(=O)C(C)=NO)cc1OC	.	.	4	-1
O=C(OCc1ccc(Br)cc1)c1cc([N+](=O)[O-])ccc1N1CCOCC1	.	10	.	.
COc1ccc(N2CC(C(=O)NN=Cc3cc([N+](=O)[O-])ccc3O)CC2=O)cc1 (configuration not stated)	.	.	90*	77
COc1ccc(C#Cc2c(C=O)n(C)c3ccccc23)cc1	.	-6	1	100*
Cc1c(C(=O)OCC(=O)N2CC(=O)Nc3ccccc32)oc2ccc(Br)cc12	68*	-8	5	8
Cc1ccc2nc(N3C(=O)C(O)=C(C(=O)c4ccco4)C3c3cccs3)sc2c1 (configuration not stated)	-7	3	-1	11
COc1ccc(-n2cc(COC(=O)NCCc3ccccc3)nn2)cc1	.	-2	.	.
C=CC[n+]1c(/C=C2\C=Cc3cc(C)ccc3N2CC)ccc2ccccc21	26	-3	100*	100*
CC(=NNC(=O)c1ccccc1)c1ccccc1Br	.	.	5	7
O=S(=O)(c1ccc(F)cc1)c1snnc1-c1ccccc1	61*	-4	10	1
Cc1ccc(-c2cc(-c3ccc(C)cc3)[n+](-c3ccc(C(=O)[O-])cc3)c(-c3ccc(C)cc3)c2)cc1	78*	-21	.	.
C#CC[N+](C)(C)CCCCCCCCCC	-1	8	1	93*
COc1ccccc1-n1c(/C=C/c2ccc(O)cc2)nc2ccccc2c1=O	-5	2	-2	14
Cc1cc(CNC(=O)C(C)C2C[C@@]2(C)C(NC(=O)OCc2ccccc2)c2ccccc2)nn1C (some centres not stated)	.	.	5	9
C=C1C(=O)[C@@]23[C@H](O)C[C@@H]4C(C)(C)CC[C@H](O)[C@@]4(C)[C@@H]2CC[C@@H]1[C@H]3O	14	71*	.	.
C[C@@H]1[C@@H](Sc2ccccc2)CC(=O)O[C@@H]1c1ccc(-c2ccccc2)cc1	6	7	.	.
SMILES	BJeLR viability	PrPC surface inh	RN4220 kill	ugtP null kill
O=C(COc1ccc([N+](=O)[O-])cc1)Nc1ccc(C(=O)NCc2cccnc2)cc1	63*	0	3	10
CCCCCc1nc2c(c(=O)c3ccccc3n2C)c(=O)n1C1CCCCCC1	1	0	99*	100*
O=c1c2ccccc2nc(SCc2cccc(F)c2)n1-c1cccc(S(=O)(=O)N2CCCC2)c1	-1	9	97*	94*
COc1ccc(C(CC(=O)O)NC(=O)c2cccs2)cc1 (configuration not stated)	1	2	-1	1
O=C(O)CCC(=O)Nc1nnc(C(F)(F)F)s1	.	13	2	-5
CCOc1ccc(C=NNc2ccc(Cl)nn2)c(O)c1	.	.	4	9
C=CCCCCCCCCC(=O)N1CCN(c2cc3c(cc2F)c(=O)c(C(=O)O)cn3CC)CC1	-6	6	-5	93*
c1ccc(CCNc2ncnc3ccccc23)cc1	25	19	4	-3
CCc1cccc(CC)c1NC(=O)CON=C(C)c1cccs1	.	.	7	19
